{
  "source": "PubChem BioAssay AID602314",
  "about": "(ICCB-Longwood Screening Facility, Harvard Medical School, 2012)",
  "note": "The campaign covered roughly 84,000 compounds. About 110 (0.13%) were called active. Cut-off read from the data, not from the text of the source: active = inhibition above about 30% (passing the limit was not always enough); inactive = the rest. The entries come from a sample that favours actives as a whole.",
  "data": [
    {"test_system": "MgrA (MarR family transcriptional regulator), Staphylococcus aureus Newman", "assay": "S. aureus MgrA activity modulators, primary screen, biochemical, S. aureus Newman, fluorescence polarization (AID 602314);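 note: 0% = protein plus DNA without compound and 100% = DNA alone without protein; higher means less MgrA bound to DNA so lower polarization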", "conditions": "MgrA-DNA binding, hits give high values, concentration not given here", "values": [
      {"smiles": "CCN1C(=O)/C(=C/C=C/c2ccco2)C(=O)NC1=S", "inhibition": "66.7% (active)"},
      {"smiles": "COc1cccc(N2C(=O)/C(=C/c3ccsc3)C(=O)NC2=S)c1", "inhibition": "18.1% (inactive)"},
      {"smiles": "CCn1cc(C=C(C#N)C#N)c2ccccc21", "inhibition": "-2.65% (inactive)"},
      {"smiles": "O=C1NC(=O)C(C2(C3C(=O)NC(=O)NC3=O)C(=O)Nc3ccccc32)C(=O)N1", "inhibition": "1.5% (inactive)"},
      {"smiles": "CCN(CC)P1(=S)OC(C)(C)CC1(C)O", "note": "(stereo not given)", "inhibition": "0.3% (inactive)"},
      {"smiles": "O=C1CC(c2cccc(Br)c2)c2c(c3ccccc3oc2=O)O1", "note": "(stereo not given)", "inhibition": "13.6% (inactive)"},
      {"smiles": "NC1=C(C(=O)OCc2ccccc2)C2(C(=O)Nc3ccc(Br)cc32)c2c(c3ccccc3oc2=O)O1", "note": "(stereo not given)", "inhibition": "-0.3% (inactive)"},
      {"smiles": "CN1CCc2c(c(S)[nH]c(=S)c2C#N)C1", "inhibition": "77.6% (active)"},
      {"smiles": "O=C1CSC(c2ccccc2)c2c(-c3ccccc3)nn(-c3ccccc3)c2N1", "note": "(stereo not given)", "inhibition": "-0.55% (inactive)"},
      {"smiles": "Cn1c([O-])c([N+](C)(C)C)c(=O)n(C)c1=O", "inhibition": "0.5% (inactive)"}
    ]}
  ]
}
